Vaccinia Venus: vaccinia inhibition (Venus reporter). Potency, µM (doses to about 36.5 µM), actives largely listed as inhibitors. Vaccinia virus Venus reporter expression, fluorescence. 330,000 compounds, 0.46% hits; calls by dose curve; tested in A549 cells; further: nearly all actives have a fitted effect of over 30% in size
LmPK inhibitor: inhibitors of Leishmania mexicana pyruvate kinase. 290,000 compounds, 0.37% hits. Q27686. purified LmPK, Kinase-Glo ATP luminescence, 1 h. AID 1721. Potency, µM (titrated, usually from 57.5 µM), usual class: inhibitors
Target sequence (Q27686 whole entry, looked up): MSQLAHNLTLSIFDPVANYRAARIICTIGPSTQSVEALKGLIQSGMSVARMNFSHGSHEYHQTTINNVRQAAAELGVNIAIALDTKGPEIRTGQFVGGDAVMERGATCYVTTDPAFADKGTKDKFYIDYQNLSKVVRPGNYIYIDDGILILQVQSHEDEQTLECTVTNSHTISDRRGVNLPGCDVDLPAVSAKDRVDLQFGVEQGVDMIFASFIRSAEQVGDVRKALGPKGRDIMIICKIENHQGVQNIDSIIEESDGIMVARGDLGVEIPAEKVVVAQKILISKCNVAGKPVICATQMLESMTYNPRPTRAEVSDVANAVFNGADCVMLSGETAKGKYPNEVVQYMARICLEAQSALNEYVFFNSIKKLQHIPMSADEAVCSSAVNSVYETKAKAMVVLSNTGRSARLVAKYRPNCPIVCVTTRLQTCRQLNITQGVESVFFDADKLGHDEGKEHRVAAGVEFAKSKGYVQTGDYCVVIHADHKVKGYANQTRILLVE
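ATP generated from ADP (0.1 mM) and PEP (0.5 mM) by 0.1 nM LmPK over 1 h at room temperature (pH 7.2 imidazole buffer) was detected by coupled luciferase luminescence. Values were normalized to uninhibited and no-enzyme wells.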
HCMV inh: human cytomegalovirus inhibition; HFF cells, HCMV-luciferase reporter, 72 h; active compounds read low; activity change, negative = inhibition, % at 57.5 µM; 410,000 compounds, 4.5% hits; AID 1259415; in the data active means activity change below about -60%; inconclusive means no clear call, values can overlap the other calls; inactive means above about -39%
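Inhibition of viral replication was scored as loss of reporter luminescence in HFFs infected with HCMV-luciferase (MOI 1 PFU/cell) for 72 h; compounds tested at 2 doses, normalized to buffer and Salinomycin controls.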
VACV mCherry inh: vaccinia inhibition (mCherry reporter); AID 720579; 310,000 compounds, 0.63% hits; Vaccinia virus mCherry reporter infection, fluorescence; Potency, µM (top dose mostly 36.5 µM), usual class: inhibitors; calls by dose curve; tested in A549 cells; further: nearly all actives have a fitted effect of over 35% in size
Tb PYK inh: inhibitors of Trypanosoma brucei pyruvate kinase; Q57TT1; TbPYK enzyme, Kinase-Glo Plus ATP luminescence, 45 min; Potency, µM (series often up to 76.8 µM), hits mostly inhibitors; 410,000 compounds, 0.12% hits; AID 624173; further: nearly all actives have a fitted effect of over 50% in size
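Readout: single end-point luminescence (Kinase-Glo Plus, 10 min). Reaction conditions were TbPYK/substrate plus 130 uM ADP, 45 min at RT, pH 7.2 TEA buffer. No-enzyme wells served as controls, and data were normalized before concentration-response fitting.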
Numbers stand for hits; n = inactive; u = inconclusive; x = no result given; + = active, no number; [ ] = remark or other dose. A selection: hits, their analogues and other compounds. The true share with any hit is near 5%. Unless noted, the call rests on the fitted dose curve; in most records, active means well fitted curve in the direction sought with a large enough effect; inconclusive means small, poorly fitted or top-dose-only effect, or another doubt; inactive means no such curve, though single readings can be large; an effect the other way counts as inactive or inconclusive.

SMILES	Vaccinia Venus	LmPK inhibitor	HCMV inh	VACV mCherry inh	Tb PYK inh
Cc1cc(C(=O)N/N=C/c2ccc([N+](=O)[O-])s2)n[nH]1	u	n	-90.9	u	n
CC(C)c1ccc(N2C(=O)CSC23C(=O)N(C)c2ccccc23)cc1 (stereo not given)	n	x	n	n	n
O=C(c1ccccc1)N(Cc1nc2ccccc2c(=O)[nH]1)C1CCCC1	n	n	n	n	n
CC(C)N1CCN(c2ccc(OCC3COC(Cn4cncn4)(c4ccc(Cl)cc4Cl)O3)cc2)CC1 (stereo not given)	n	x	n	n	n
Cc1nn(-c2ccccc2)c(C)c1C(=O)OCC(=O)c1c(N)n(CC(C)C)c(=O)n(C)c1=O	x	n	-79	x	n
COc1ccc(CNn2c(-c3cccs3)nc3ccccc3c2=O)cc1OC	n	n	-70	n	n
CCN(CC)C(=O)CSc1nc(N)c(C(=O)Nc2ccc(OC)cc2)s1	u	n	u	12.6µM	n
CCC1(C)NC(c2ccc3c(c2)OCO3)=CC(c2ccccc2O)N1 (stereo not given)	n	x	x	n	x
CCOC(=O)CCc1ccc(NC(=O)/C=C/c2ccc([N+](=O)[O-])o2)cc1	12.6µM	x	n	u	n
COc1ccc(C=NNC(=O)CCCC(=O)NN=Cc2ccc(OC)c(OC)c2)cc1OC	n	x	n	n	n
Cc1ccc(NC(=O)N2CCc3ccccc32)cc1	x	25.1µM	n	x	n
CC(C)n1cnc2c(Nc3cccc(F)c3)nc(NCCO)nc21	u	n	n	u	n
CCCC(=O)Nc1ccc(Br)c(Cl)c1	n	n	n	x	n
COc1ccc(OC)c(-c2nnc3n2N=C(c2ccc(OC)c(OCC4CC4)c2)CS3)c1	x	x	x	x	n
COc1ccccc1CNC(=O)CCc1c(C)nn(-c2ccc(N3CCCCC3)nn2)c1C	n	x	n	n	n
COc1c(Cl)cccc1-c1cn2ccccc2n1	n[7.34 µM]	7.08µM	n	n[7.34 µM]	n
CC(C)(C)c1ccc(C(=O)CSc2nc3ccccc3c(=O)[nH]2)cc1	x	n	n	x	n
CCCc1ccc(C(C)NC(=S)NCc2ccc(F)cc2)cc1 (stereo not given)	n	n	n	n	n
C/C(CCc1ccc2c(c1)OCO2)=N\NC(=S)NC(C)C	x	n	n	x	n
Nc1ncc(-c2ccccc2)c(-c2ccc(O)cc2O)n1	n	n	-61.4	u	n
COc1cc(/C=C/C(=O)CC(=O)/C=C/c2ccc(O)c(OC)c2)ccc1O	n	n	n	n	n
O=C(CSCc1ccccc1Cl)NCc1ccc(Cl)c(Cl)c1	n	x	n	n	n
CCOC(=O)C1CCC(CNCc2ccccc2C)CC1 (stereo not given)	n	n	n	n	n
CC1(C)OC(=O)C2(Cc3ccc(Cl)cc3N3CCCCC32)C(=O)O1 (stereo not given)	n	x	x	n	x
O=C(CCN1CCN(C(c2ccccc2)c2ccccc2)CC1)N/N=C/c1ccc(O)cc1	n	n	n	n	n
SMILES	Vaccinia Venus	LmPK inhibitor	HCMV inh	VACV mCherry inh	Tb PYK inh
c1ccc(NCc2nnc3n2CCCCC3)cc1	n	n	n	u	n
Cc1cccc(C2C3=C(Nc4[nH]n(-c5ccccc5)c(=O)c42)c2ccccc2C3=O)c1 (stereo not given)	x	n	-88	x	n
Nc1ccccc1S(=O)(=O)NCCCCc1ccccc1	x	n	-100.3	x	n
O=C(NCc1cccnc1)/C(=C\c1ccc(-c2cccc(Cl)c2)o1)S(=O)(=O)c1ccccc1	10µM	n	-103	11µM	n
CC(C)C[C@H]1CNC(=S)N1C[C@H]1CCCN1C[C@H](CC(C)C)N1C[C@H](Cc2ccc(O)cc2)N(CC2CCCCC2)C1=S	u	x	u	u	n
CCc1ccc(CNCCc2ccccc2F)cc1	u	n	-72	n	n
COc1ccccc1/C=N/NC(=O)CSc1cc(C)nc2ccccc12	n	n	-82	n	n
Cc1ccc(Cn2cc(C(=O)c3ccc(F)cc3)c(=O)c3cc4c(cc32)OCO4)cc1	n	x	n	n	n
Nc1nc(CN2CCN(c3ccccc3)CC2)nc(Nc2ccc(Cl)cc2)n1	x	n	-65	x	n
COc1ccc(C(F)(F)F)cc1N/C=C/c1nnnn1-c1ccc(C)cc1	n	n	n	n	n
COc1cc(NS(=O)(=O)c2ccc(C)c(C)c2)c(OC)cc1Cl	x	n	-69	x	n
CCCc1cc2c(=O)c(-c3ccc4c(c3)OCCO4)coc2cc1OS(C)(=O)=O	u	n	-60	10µM	n
ClC(/C=N/n1cnnc1)=C/c1ccccc1	n	n	n	n	n
O=C(c1ccc(S(=O)(=O)c2ccccc2)cc1)N1CCc2ccccc2C1	n	n	n	n	n
FC(F)(F)c1ccc(NC(=S)NC2CCCCC2)cc1	n	n	n	u	n
COCC(O)Cn1ccnc1N=Nc1ccccc1 (stereo not given)	n	x	n	n	n
Cc1ccc(-c2nc3ncccc3o2)cc1NC(=O)c1ccc([N+](=O)[O-])o1	n	n	x	n	n
CSCCC(NC(=O)c1ccccc1Br)C(=O)N1CCN(C/C=C/c2ccccc2)CC1 (stereo not given)	x	x	-83	x	n
COC(=O)COc1ccc(-c2nnc(Nc3ccc(O)cc3)c3ccccc23)cc1	n	x	-107	n	n
NC(=O)c1ccccc1N/C=C/C(=O)c1ccccc1	x	7.94µM	n	x	x
O=C1/C(=C\c2ccccc2)CCC/C1=C/c1ccccc1	n	x	n	n	n
CCOC(=O)c1cnc(SCC(=O)Nc2cc(OC)cc(OC)c2)nc1N	x	n	-60	x	n
Brc1ccc2c(c1)C(OC1CN3CCC1CC3)c1ccccc1CS2 (stereo not given)	11.2µM	n	n	u	n
Cc1cc(O)cc2c1C1CCC3(C)C(=O)CCC3C1C=C2 (stereo not given)	u	x	-97	1.8µM	n
COc1ccc(CCNc2nnc(Sc3nnnn3-c3ccccc3)s2)cc1OC	x	n	-98.2	x	n
SMILES	Vaccinia Venus	LmPK inhibitor	HCMV inh	VACV mCherry inh	Tb PYK inh
O=C(NCCO)C(=O)Nc1cc2c3c(c1)CC(=O)N3CCC2	x	n	+	x	n
CC(C)(C)c1ccc(-c2noc(CCC(=O)Nc3cccnc3)n2)cc1	n	n	-75	n	n
CCc1ccc(-n2c(SC(CC)C(=O)N(CC)CC)nc3n[nH]c(C)c3c2=N)cc1 (stereo not given)	u	x	-83.6	u	n
COc1ccc(OC)c(CCNC(=O)CN2C(=O)COc3ccc(S(=O)(=O)N4CCCCCC4)cc32)c1	n	x	n	n	n
Nc1nccnc1C(=O)OCC(=O)NCCc1ccc(Cl)cc1	x	x	u	x	n
O=C(CC1c2ccccc2C=C(c2ccsc2)N1c1ccc(-c2cccnc2)cc1)C1CC1 (stereo not given)	n	x	-78.9	n	n
